BoNT A protease: inhibitors of Botulinum neurotoxin A light chain protease | inhibition, % at 10 µM | multiplex microsphere protease substrate cleavage, flow cytometry | AID 588499 | actives 0.17% (n = 360,000); further: plate controls were buffer without enzyme for full effect and enzyme alone for no effect
BoNT F protease: inhibitors of Botulinum neurotoxin F light chain protease; actives 0.22% (n = 360,000); inhibition, % at 10 µM; Multiplex microsphere protease cleavage assay, flow cytometry; in the data active means inhibition above about 35%, passing the limit was not always enough; inconclusive means no clear call, values can overlap the other calls; further: plate controls were buffer without enzyme for full effect and enzyme alone for no effect
Anthrax LF prot: blocks Bacillus anthracis lethal factor protease; P15917; inhibition, % at 10 µM; actives 0.12% (n = 360,000); multiplex microsphere protease cleavage assay, LF; further: plate controls were buffer without enzyme for full effect and enzyme alone for no effect
FBA Mtb inh: Mtb fructose-bisphosphate aldolase inhibition; actives 2.3% (n = 360,000); AID 588726; P9WQA3; purified M. tuberculosis FBA, fluorescence read-out; inhibition, % at 1 µM; in the data active means inhibition above about 27%;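 further: 0% = vehicle and 100% = reference inhibitor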
Target sequence (P9WQA3 whole entry, looked up): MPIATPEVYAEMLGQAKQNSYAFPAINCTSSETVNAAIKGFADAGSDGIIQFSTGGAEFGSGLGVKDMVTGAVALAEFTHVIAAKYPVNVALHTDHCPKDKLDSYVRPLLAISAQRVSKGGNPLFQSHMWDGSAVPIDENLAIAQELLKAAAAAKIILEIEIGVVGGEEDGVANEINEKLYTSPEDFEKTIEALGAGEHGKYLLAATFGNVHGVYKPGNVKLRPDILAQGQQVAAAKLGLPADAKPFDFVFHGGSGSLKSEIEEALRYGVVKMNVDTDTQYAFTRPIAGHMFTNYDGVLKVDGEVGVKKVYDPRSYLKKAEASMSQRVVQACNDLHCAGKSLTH
GDH-TPI counter-1: GDH-TPI coupled enzyme inhibition counter-screen; inhibition, % at 4.8 µM; GDH-TPI coupled enzyme counterscreen, NADH absorbance; actives 1.2% (n = 360,000); in the data active means inhibition above about 30%;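 further: 0% = DMSO wells and 100% = wells lacking the enzyme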
Autofluor counter: compound fluorescence in toxin protease inhibitor counterscreen. compound autofluorescence counterscreen, microsphere flow cytometry; hits give high values. fluorescence intensity (concentration not given with the values). actives 3.1% (n = 360,000). AID 624483; in the data active means fluorescence intensity above about 16000; inconclusive means no clear call, values can overlap the other calls
BoNTA LC inh 2: blocks botulinum neurotoxin A light chain protease | multiplex microsphere protease cleavage assay, flow cytometry | shares compounds with BoNT A protease | actives 10% (n = 150) | inhibition, % at 10 µM; in the data active means inhibition above about 24%
Anthrax LF CP2: blocks anthrax lethal factor protease. inhibition, % at 10 µM. multiplex microsphere protease cleavage assay. AID 602327. shares compounds with BoNT A protease. actives 7% (n = 150); in the data active means inhibition above about 25%
BoNTF LC inh 2: inhibitors of botulinum neurotoxin F light chain protease; shares compounds with BoNT A protease; multiplex microsphere protease cleavage assay, flow cytometry; inhibition, % at 10 µM; actives 7% (n = 150); AID 602336; in the data active means inhibition above about 25%
Mtb FBA confirm: Mtb FBA inhibition, confirmed | shares compounds with FBA Mtb inh | purified M. tuberculosis FBA, fluorescence read-out | inhibition, % at 1 µM | actives 78% (n = 5,600) | AID 651616; in the data active means inhibition above about 27%;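 further: 0% = vehicle wells and 100% = reference inhibitor wells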
GDH-TPI counter-2: GDH-TPI inhibition counter-screen for FBA inhibitors | inhibition, % at 1 µM | AID 652141 | GDH-TPI coupled enzyme counterscreen, fluorescence | shares compounds with FBA Mtb inh | actives 81% (n = 5,600); in the data active means inhibition above about 10%
* = called active by the depositor; ? = inconclusive; · = no result shown; + = active, no number. Hits are enriched below; roughly 6.6% of the tested compounds scored in any of these assays. Unless noted, no stated cut-off is given here; in the data, active means inhibition above about 30%; inconclusive means no clear call, values can overlap the other calls; inactive means below that.

SMILES	BoNT A protease	BoNT F protease	Anthrax LF prot	FBA Mtb inh	GDH-TPI counter-1	Autofluor counter	Mtb FBA confirm	GDH-TPI counter-2	others
CCn1c(CC(=O)Nc2ccccc2)nnc1SCC(=O)Nc1nnc(C)s1	-1	-3	0	3	-6	6294	·	·
Cc1ccc(-n2c(=O)c(C#N)cc3c(=O)n4cccc(C)c4nc32)cc1	?	-7	0	62*	-1	20956*	138*	84*
Cc1cccn2c(=O)c3cc(C#N)c(=O)n(Cc4cccnc4)c3nc12	·	·	·	111*	6	·	87*	71*
CNc1cncc(-c2ccc(F)cc2F)n1	0	1	1	112*	14	3750	104*	68*
Cc1cc2nc(-c3cccc(Br)c3)c(Cc3ccsc3)n2c(C)c1Br	1	-8	-7	·	·	4588	·	·	BoNTA LC inh 2=4;Anthrax LF CP2=1;BoNTF LC inh 2=7
CCOc1ccccc1NC(=O)CCC(=O)Nc1ccc2nc(N3CCN(C)CC3)cc(C)c2c1	0	-3	-2	31*	7	3060	130*	122*
c1ccc2sc(NC3=NCN(CC4CCCO4)CN3)nc2c1 (configuration not stated)	0	-5	2	-4	-3	4226	·	·
COc1ccc(/C=C/C(=O)NC(=S)NNC(=O)c2cc(OC)c(OC)c(OC)c2)cc1	?	?	0	-1	18	3522	·	·
Nc1ccc(-c2nc3cc(N)ccc3o2)cc1	-2	-3	-15	37*	34*	3544	81*	51*
COc1cc(C(=O)Nc2ccc(S(=O)(=O)N3CCCCC3)cc2)ccc1OCC(=O)N1CCOCC1	0	-7	0	-2	0	3489	·	·
COc1ccc(N(CC(=O)Nc2ccccc2F)S(=O)(=O)c2ccc(OC)c(OC)c2)cc1	0	-2	6	1	1	4013	·	·
CCOC(=O)N1CCN(C(=O)COc2ccc3c(c2)C(=O)CC(C)(C)O3)CC1	-1	-9	-2	41*	4	4941	134*	114*
Cc1cc2nc(-c3cccc(Cl)c3)c(Cc3ccsc3)n2c(C)c1Br	3	-6	3	·	·	6217	·	·	BoNTA LC inh 2=9;Anthrax LF CP2=-5;BoNTF LC inh 2=2
O=C1NC(c2ccccc2O)Nc2ccccc21 (configuration not stated)	3	?	0	33*	13	3217	19	11*
Cc1ccc2cc(C#N)c(NCCNC(=S)NCCCN(C)C)nc2c1C	8	-5	-3	15	3	3518	·	·
COc1ccc2c(c1)nc(-c1cccc(Br)c1)c(=O)n2C(c1ccccn1)c1nc2ccccc2[nH]1 (configuration not stated)	30*	-2	24	53*	·	3816	68*	47*	BoNTA LC inh 2=12;Anthrax LF CP2=8;BoNTF LC inh 2=10
CCc1ccc(NC(=O)CCc2ccc(CC)o2)cc1	-1	-4	5	1	3	3685	·	·
COc1ccc(-c2[nH]ncc2CN(C)Cc2nonc2C)c(OC)c1	0	-1	-6	2	17	3631	·	·
COc1ccc(-c2nc3cc(C)c(Br)c(C)n3c2Cc2ccsc2)cc1OC	2	-4	0	·	·	4388	·	·	BoNTA LC inh 2=3;Anthrax LF CP2=-2;BoNTF LC inh 2=-7
Cc1cccc2cc(C#N)c(NCCCn3ccnc3)nc12	3	1	5	39*	-3	19585*	152*	139*
COCCCn1c(C(=O)NCCN2CCOCC2)cc2c(=O)n3cccc(C)c3nc21	-1	0	1	78*	7	5545	+	161*
CCCNC(=O)NC1CCCCCCC1	0	-6	-2	0	-4	2182	·	·
COc1ccccc1NS(=O)(=O)c1ccc(NC(=O)c2ccccn2)cc1	1	-2	3	0	3	?	·	·
O=C(O)c1ccc(N/N=C/c2ccc(-c3ccc(Br)cc3)o2)cc1	-1	-5	-4	11	19	5704	·	·
CN(C)c1ccc(C2C3C(=O)N(c4ccc(C(=O)O)cc4)C(=O)C3ON2c2ccccc2)cc1 (configuration not stated)	-1	-14	-2	-2	3	4866	·	·
